Compound activity (PubChem)
Only some compounds are listed: those with a hit (about 32% of all), similar ones and a draw of the others.
PostGolgi yeast = growth inhibition of a yeast mutant, post-Golgi transport screen; post-Golgi transport phenotypic cell assay; inhibition, % at 10 µM; 98,000 compounds, 0.9% hits; AID 739;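 further: yeast cells grown in 1536-well plates; yeast grown about 18 h at 30C before absorbance read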
PostGolgi ctrl = inhibits growth of the yeast control strain; efflux-deficient yeast background strain, growth absorbance A615, 16 h; inhibition, % at 10 µM; 98,000 compounds, 5% hits
CYP2C9 act = activators of human CYP2C9 | 96,000 compounds, 1.4% hits | AID 1024 | activation factor at 5 µM | recombinant CYP2C9, luciferin-H conversion, luminescence; active compounds read high; factor 1 = untreated enzyme, 0 = blocked;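 active means activation factor of 2 or more for CYP2C9 at a 5 µM dose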;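 further: 0 = sulfaphenazole-blocked wells and 1 = vehicle-only wells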
Target sequence (P11712 whole entry, looked up): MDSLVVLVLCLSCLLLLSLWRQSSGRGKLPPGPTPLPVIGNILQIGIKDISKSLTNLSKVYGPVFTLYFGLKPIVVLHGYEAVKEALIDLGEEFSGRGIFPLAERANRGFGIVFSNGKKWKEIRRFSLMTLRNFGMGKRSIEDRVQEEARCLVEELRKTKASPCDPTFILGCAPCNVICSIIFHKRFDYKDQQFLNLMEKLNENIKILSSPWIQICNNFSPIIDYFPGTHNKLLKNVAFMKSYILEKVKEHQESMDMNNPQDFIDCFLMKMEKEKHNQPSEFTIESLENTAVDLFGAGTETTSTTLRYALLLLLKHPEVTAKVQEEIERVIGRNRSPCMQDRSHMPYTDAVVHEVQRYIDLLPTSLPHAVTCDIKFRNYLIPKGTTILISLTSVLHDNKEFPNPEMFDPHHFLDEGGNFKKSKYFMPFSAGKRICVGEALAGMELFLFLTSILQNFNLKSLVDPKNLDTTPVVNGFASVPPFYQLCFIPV
CYP2C9 inh = human CYP2C9 inhibition; P11712; inhibition, % at 5 µM; 96,000 compounds, 20% hits; CYP2C9 Supersomes, luciferin-H conversion, luminescence;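 active means blocking of liver enzyme CYP2C9 beyond about 50% at 5 µM, limit read from the data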
CYP2C19 inhib = human CYP2C19 inhibition; P33261; CYP2C19 Supersomes, luciferin-H EGE luminescence, 30 min; inhibition, % at 5 µM; 96,000 compounds, 21% hits; AID 778;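 active means CYP2C19 inhibition above a set limit at 5 µM in the primary screen, cut at about 50% in these data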;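 further: plate controls were negative control wells for no effect and 2.5 mM tranylcypromine positive control for full effect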
CYP2C19 act = cytochrome P450 2C19 (human) activation. AID 1025. activation factor at 5 µM. P33261. 96,000 tested, under 10 active. recombinant CYP2C19, luciferin-H EGE luminescence; active compounds read high; 0 = fully inhibited enzyme, 1 = untreated enzyme;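 active means activation factor of at least 2 at 5 µM in the primary screen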;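 further: 0 = wells with 2.5 mM tranylcypromine and 1 = vehicle-only wells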
The depositor's hits bear a star; . = no result shown. Unless noted, no stated cut-off is given here; in the data, active means inhibition above about 30%; inactive means the rest.

SMILES | PostGolgi yeast | PostGolgi ctrl | CYP2C9 act | CYP2C9 inh | CYP2C19 inhib | CYP2C19 act
CCCCOc1cccc(C(=O)N(Cc2ccco2)C2CCS(=O)(=O)C2)c1 (stereo unspecified) | 26.3 | 11.8 | 0.2 | 81.9* | 45.6 | 0.5
C/C(=N\NC(=O)c1ccc(Br)cc1)c1ccccc1 | 1.7 | 8.0 | 0.7 | 28.3 | 61.1* | 0.4
Cc1coc2c1c(C)cc1oc(=O)c(Cc3ccccc3)c(C)c12 | -0.2 | 3.5 | 0.9 | 10.0 | 53.3* | 0.5
CCN(CC(=O)NCCc1ccc(S(N)(=O)=O)cc1)Cc1nc2cc(OC)c(OC)cc2c(=O)[nH]1 | -5.8 | -6.9 | 1.2 | -19.1 | -1.0 | 1
CC1=C(C#N)C(=O)NC(C)(C)C1 | 1.1 | 36.6* | 1.2 | -15.1 | -9.6 | 1.1
O=C1CCc2cc(S(=O)(=O)NC(Cc3ccccc3)C(=O)NCCC3=CCCCC3)ccc2N1 (stereo unspecified) | -2.2 | 2.7 | 0.4 | 60.7* | 68.1* | 0.3
CCCCc1ccc(S(=O)(=O)Nc2cc(C)on2)cc1 | 4.7 | 15.1 | 0 | 96.1* | 43.9 | 0.6
COc1ccc(-c2nnc(-c3ccc(N)cc3)o2)cc1 | 10.4 | 13.0 | 0.2 | 76.6* | 8.0 | 0.9
Cc1cc(C(=O)NCCCn2ccnc2)sc1-c1ccccc1 | 0.8 | 1.6 | 0.1 | 89.0* | 96.7* | 0
CCN(CC)c1ccc(C2C(C(=O)OCCOC)=C(C)NC3=C2C(=O)CCC3)cc1 (stereo unspecified) | -13.1 | 6.0 | 0.6 | 36.8 | 44.9 | 0.6
CC(C)C(=O)NC(C)C(c1cccs1)N1CCOCC1 (stereo unspecified) | 0.0 | -2.5 | 0.8 | 18.6 | 3.6 | 1
COc1ccc(CCn2c(C)cc(C(=O)CSc3nnnn3-c3ccccc3)c2C)cc1 | -6.3 | 3.3 | 2.4* | -140.4 | 15.7 | 0.8
O=C1CC(=O)C(n2cncn2)C(c2ccc(Cl)cc2Cl)C1 (stereo unspecified) | 11.9 | 7.0 | 0.3 | 74.5* | 10.1 | 0.9
O=c1c2ccccc2nc2n1CCCCN2 | 3.7 | -4.7 | 0.8 | 15.5 | 11.0 | 0.9
Cc1cc(NC(=O)CSc2nnc(-c3ccco3)n2Cc2ccco2)no1 | 0.3 | 7.9 | 0.6 | 40.8 | 21.3 | 0.8
CCOC(=O)C(=O)/C(=C\N(C)C)c1onc(-c2ccccc2)c1C(=O)OC | 16.6 | -0.9 | 0.9 | 10.3 | 12.8 | 0.9
COC1(OC)N=C(N)C2(C#N)C(c3ccc4c(c3)OCO4)C12C#N (stereo unspecified) | -0.3 | 0.8 | 1.1 | -10.8 | 17.3 | 0.8
COc1ccccc1C(c1nnnn1C(C)(C)C)N1CCN(Cc2ccncc2)CC1 (stereo unspecified) | 5.7 | 7.3 | 0.1 | 89.4* | 79.1* | 0.2
Cc1sc2c(=O)n3c(nc2c1C(=O)NC1CCCCC1)CCCCC3 | 19.6 | 25.3 | 0 | 95.7* | 83.9* | 0.2
CCN(CC)C(=O)CSc1nnc(CNc2ccc(F)cc2)o1 | 2.2 | 2.1 | 1.1 | -6.7 | -9.2 | 1.1
CC(=O)N1c2c(ccc3ccccc23)C(C)CC12CCCCC2 (stereo unspecified) | 8.2 | 38.1* | 0.1 | 93.3* | 98.0* | 0
CC(C)C(c1nnnn1Cc1ccco1)N1CCN(c2nc3ccccc3s2)CC1 (stereo unspecified) | 4.7 | 41.1* | 1.1 | -5.6 | -2.9 | 1
COc1ccc(N2CC(C(=O)OCC(=O)c3ccccc3)CC2=O)cc1 (stereo unspecified) | 3.1 | 1.4 | 1 | -0.9 | -9.2 | 1.1
CCCCn1c(SCC(=O)Nc2cc(C)on2)nc2ccsc2c1=O | 2.6 | -0.5 | 0.9 | 9.4 | -11.3 | 1.1
Clc1cccc(-c2nnc(SC/C=C/c3ccccc3)n2Cc2ccco2)c1 | -3.1 | 25.8 | 0.3 | 67.4* | 64.7* | 0.4
SMILES | PostGolgi yeast | PostGolgi ctrl | CYP2C9 act | CYP2C9 inh | CYP2C19 inhib | CYP2C19 act
Cc1cc(C(=O)CSCCCn2c(=O)[nH]c3ccccc32)c(C)n1C | -9.0 | 14.5 | 1.2 | -17.4 | 33.0 | 0.7
CC(C)OC(=O)c1cccnc1N1CCN(c2ccc(F)cc2)CC1 | 5.1 | 11.4 | 0.6 | 35.4 | 62.7* | 0.4
CCOc1ccc(N(CC(=O)NCc2cccs2)S(=O)(=O)c2c(C)noc2C)cc1 | 3.3 | 13.6 | 0.3 | 68.7* | 86.2* | 0.1
Cc1cc(C)n2nc(SCc3ncc(-c4ccccc4)o3)nc2n1 | . | . | 0.8 | 18.8 | 86.0* | 0.1
Cc1ccc(OCC(=O)Nc2ccccc2-c2ccccc2)cc1 | -5.0 | 46.1* | . | . | . | .
CC(C)(C)C(=O)C(Cc1ccccc1Cl)n1cncn1 (stereo unspecified) | 99.4* | 93.6* | 0.9 | 12.1 | 59.5* | 0.4
O=C(CN1CCN(Cc2cccc(Cl)c2)C1=O)NCc1ccccn1 | 1.6 | 0.6 | 1.1 | -11.9 | -20.2 | 1.2
O=C(Cn1c(-c2ccccc2)noc1=O)NCc1ccccc1 | 0.3 | -9.3 | 2* | -98.5 | 41.3 | 0.6
CCOC(=O)CSc1nc2ccc(N)cc2s1 | 0.3 | 2.7 | 0.8 | 19.2 | 45.8 | 0.5
Cc1sc2ncn(CC(=O)NCc3ccccn3)c(=O)c2c1S(=O)(=O)N1CCOCC1 | 0.3 | -17.0 | . | . | . | .
CCC(CC)C(=O)Nc1cc(C)c2c(=O)oc3ccccc3c2n1 | 29.1 | 33.9* | 0.6 | 43.7 | 16.3 | 0.8
O=C1NC(Cc2c[nH]c3ccccc23)C(=O)N1c1ccc(F)cc1 (stereo unspecified) | 2.7 | -0.6 | 1 | -1.0 | 11.9 | 0.9
CS(=O)(=O)N(CC(=O)NCC1CCCO1)c1ccc(F)c(Cl)c1 (stereo unspecified) | 6.7 | -2.1 | 1 | 3.6 | 60.0* | 0.4
Cc1nnc(Nc2ccccn2)c2ccccc12 | -2.3 | 65.0* | . | . | . | .
COc1ccc(-n2c(-c3ccco3)n[nH]c2=S)cc1 | -2.7 | 2.1 | 1 | -3.9 | 42.4 | 0.6
CCOC(=O)c1c(C)[nH]c(C(=O)COC(=O)CCC(=O)c2ccc3c(c2)OCCO3)c1C | -8.8 | 8.3 | 0.6 | 43.4 | 6.4 | 0.9
CN1CCN(C(=O)C2CCCCC2C(=O)O)CC1 (stereo unspecified) | -1.9 | -3.5 | 1.1 | -14.6 | -1.1 | 1
COCCOC(=O)c1[nH]c2c(c1C)C(=O)CC(c1ccco1)C2 (stereo unspecified) | 1.6 | 5.4 | 0.3 | 72.3* | 46.7 | 0.5
CCOc1ncccc1C(=O)OCC(=O)NCCc1ccc(OC)cc1 | 1.5 | 3.8 | 0.4 | 58.2* | 81.3* | 0.2
O=C(NCCCN1CCOCC1)c1cccs1 | -1.6 | 0.6 | 1.2 | -17.2 | -3.5 | 1
CCOC(=O)c1c(C)nc2sc(C(=O)Nc3ccccc3)c(N)c2c1-c1ccc(OC)cc1 | -9.0 | 23.8 | 0.2 | 82.0* | 75.7* | 0.2
CC(=O)N1c2c(cc(Br)cc2S(=O)(=O)NCC2COc3ccccc3O2)CC1C (stereo unspecified) | -6.0 | 11.8 | 1.8 | -80.8 | 65.0* | 0.3
COC(=O)Nc1ccc2ncn(C)c(=O)c2c1 | -2.0 | 6.8 | 1 | -4.1 | -6.2 | 1.1
